Luciferase inh – Firefly luciferase inhibition profiling of diverse chemical library using quantitative high-throughput screening; Luciferin 4-monooxygenase (Photinus pyralis), P08659; purified P. pyralis luciferase, luminescence, biochemical; Potency, µM (highest dose often 115 µM), hits mostly inhibitors; 76,000 tested, 2.5% active; further: nearly all actives have a fitted effect of over 65% in size
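Biochemical qHTS: compound (6-point titration) added to 10uM D-luciferin plus 10uM ATP in Tris acetate pH 7.5 buffer with Mg, Tween-20 and BSA, then purified enzyme at 10nM; light output imaged.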
NPR1 antag – Natriuretic polypeptide receptor (hNpr1) antagonism - Primary qHTS. HEK293 hNpr1 GloSensor cGMP, ANP-stimulated luminescence. Potency, µM (highest dose often 46.3 µM), for the others: at the top dose activity change, negative = inhibition, most hits filed as inhibitors. 76,000 tested, 1.6% active. AID 1347048, 2019; calls by dose curve; further: nearly all actives have a fitted effect of over 60% in size
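HEK293 cells stably expressing human Npr1 and cGMP GloSensor pGS-40F, loaded 2 h with 2% GloSensor reagent, given compound 30 min at room temperature. Luminescence read before and 20 min after 0.1 nM hNppA.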
GPT2 inh – Primary qHTS assay for inhibitors of Glutamate pyruvate transaminase 2 (GPT2). Alanine aminotransferase 2 (Homo sapiens), Q8TD30. Recombinant GPT2, coupled pyruvate oxidase/HRP Amplex Red fluorescence. Potency, µM (top dose mostly 57.7 µM), without a hit: at the top dose activity change, negative = inhibition, hits mostly inhibitors. 100,000 tested, 0.25% active; further: nearly all actives have a fitted effect of over 60% in size
Target sequence (Q8TD30 whole entry, looked up): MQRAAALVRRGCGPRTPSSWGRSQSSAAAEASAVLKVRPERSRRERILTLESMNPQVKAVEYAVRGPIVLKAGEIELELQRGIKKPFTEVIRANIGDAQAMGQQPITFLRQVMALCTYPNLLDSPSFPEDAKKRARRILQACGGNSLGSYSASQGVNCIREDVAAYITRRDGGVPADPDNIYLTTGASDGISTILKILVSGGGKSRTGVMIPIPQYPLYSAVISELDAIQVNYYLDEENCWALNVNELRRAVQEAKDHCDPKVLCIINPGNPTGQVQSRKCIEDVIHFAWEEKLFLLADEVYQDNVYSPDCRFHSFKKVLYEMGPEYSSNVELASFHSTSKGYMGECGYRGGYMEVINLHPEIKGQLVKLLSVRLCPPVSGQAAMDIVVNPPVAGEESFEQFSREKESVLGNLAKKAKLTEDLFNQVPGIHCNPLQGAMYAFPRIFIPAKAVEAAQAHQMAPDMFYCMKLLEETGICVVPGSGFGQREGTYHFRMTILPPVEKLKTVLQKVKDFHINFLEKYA
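Recombinant GPT2 (10ng/uL) with 250uM a-KG and 2mM L-alanine, 30 min at room temperature, in HEPES pH 7.5 buffer. Pyruvate detected by pyruvate oxidase/HRP/Amplex Red fluorescence after 30 min in the dark; AOA (50uM) as positive control.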
3T3 cytotox – Cytotoxic Profiling in NIH 3T3 Cell Line of Diverse Libraries Using Quantitative High-Throughput Screening; NIH 3T3 viability, CellTiter-Glo ATP luminescence, 48-72 h; Potency, µM (series often up to 96.7 µM), for the others: at the top dose activity change, negative = cytotoxicity, usual class: inhibitors; 94,000 tested, 4.3% active; further: nearly all actives have a fitted effect of over 55% in size
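Cells were seeded at 400 per well, treated with pin-transferred compound, and kept 48 or 72 hr at 37 °C before CellTiter-Glo addition and luminescence imaging of cellular ATP.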
HEK293 tox – Cytotoxic Profiling in HEK 293 Cell Line of Diverse Libraries Using Quantitative High-Throughput Screening | HEK 293 viability, ATP luminescence (CellTiter-Glo), 48-72 h | Potency, µM (top dose mostly 115 µM), for the others: at the highest dose activity change, negative = cytotoxicity, actives largely listed as inhibitors | 94,000 tested, 6.6% active; further: nearly all actives have a fitted effect of over 60% in size
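Cells seeded first (HEK 293, 250 cells/well), then compound added by pintool. Incubation ran 48 or 72 hr at 37 degree Celsius. CellTiter-Glo was added and luminescence imaged after 10 min at room temperature.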
The depositor's hits bear a star; i = inactive; u = inconclusive; x = not tested or not shown; [ ] = dose if it differs, or a comment. Hits are enriched below; roughly 10% of the tested compounds scored in any of these assays. Unless noted, the call rests on the fitted dose curve; in most records, active means well fitted curve in the direction sought with a large enough effect; inconclusive means small, poorly fitted or top-dose-only effect, or another doubt; inactive means no such curve, though single readings can be large; an effect the other way counts as inactive or inconclusive. On the % scale 0 is the no-effect control and ±100 the full control effect; potency means the concentration at half of the fitted maximal effect.

SMILES | Luciferase inh | NPR1 antag | GPT2 inh | 3T3 cytotox | HEK293 tox
O=C(CN1C(=O)NC2(CCCCC2)C1=O)Nc1ccc(C(F)(F)F)cc1 | i | -0.2% | i | u | 28.2µM*
COC(=O)C1=C(C)N=C2SC=C(CC(=O)N3CCOCC3)N2C1c1ccc(OC)cc1OC (centres undefined) | i | 0.6% | i | 3.9% | -9.4%
CC(C)(C)c1ccc(C(=O)N2CCC(c3n[nH]c(=O)n3-c3ccccc3)CC2)cc1 | i | 0.0% | i | -25.8% | u
O=[S+]1([O-])NC2(CCCN(Cc3ccccc3)C2)CNc2ncccc21 (centres undefined) | x | x | x | -28.6%[138 µM] | -23.9%[172 µM]
O=C(CC[C@H]1NC(=O)c2ccccc2NC1=O)NCCn1c(=O)c(=O)[nH]c2ccccc21 | i | -0.4% | i | i | 15.4%
CC(=O)N(c1onc(C)c1C)S(=O)(=O)c1ccc(N)cc1 | x | x | i | x | x
Cc1cc(-c2nccc3c(=O)cc(N4CCOCC4)oc23)ccn1 | i | 4.6%[70.6 µM] | 2.7%[88.5 µM] | 31.6µM* | -21.4%[172 µM]
COCCOC1CCOC2(CCN(C(=O)c3ccncc3)CC2)C1 (centres undefined) | i | -28.6% | i | -2.7% | 2.3%
CCOc1cc(C(=O)N2CCC(Cc3nc(-c4cnccn4)no3)CC2)cc(OCC)c1OCC | i | -2.9% | u | u | -14.7%
COc1cc(-c2onc(C)c2C(=O)NCCCCc2ccccc2)cc(OC)c1OC | i | -5.2% | -1.5% | u | 89.1µM*
COc1cncc(Nc2cnc3ccc(N(C)Cc4ccc(F)cc4)nn23)c1 | i | u | u | u | u
COc1ccccc1-c1cccc(CN2CCC(N[S+](=O)([O-])c3cccc(C(F)(F)F)c3)CC2)c1 | x | x | x | 12.6µM* | u
O=C(C1CCCC1)N1CC2(CCCN(Cc3ccc(Cl)cc3)C2)Cc2ccccc21 (centres undefined) | x | x | -11.7% | u | 39.8µM*
Cc1cccc(-c2cccc(CN3CCC(NC(=O)c4ccc(Cl)nc4)CC3)c2)c1 | x | x | 1.4% | 17.8µM* | 14.1µM*
COCCNC(=O)[C@H]1C[C@H](Oc2ccccc2)CN1Cc1cn(C)c2ccccc12 | i | 8.2% | i | -26.5% | 39.8µM*
CCN1c2cc(C(=O)Nc3ccc(C)cc3)ccc2C(=O)N2CCCCC21 (centres undefined) | i | u | 0.1% | 35.5µM* | 39.8µM*
Cc1ccc(C2Cn3cnc(C(=O)N4CCC(C(=O)NCc5ccc(F)cc5F)CC4)c3CO2)cc1 (centres undefined) | u | -7.0% | i | -3.7% | -23.4%
Cc1nn(-c2ccc(C(F)(F)F)cc2)c(C)c1[C@@H]1C=C[C@@H](NCc2ccc(N(C)C)cc2)C1 | i | -16.4% | i | 11.2µM* | 20µM*
CCOc1ccccc1NC(=O)CC1CCCN(c2cnn(CC3CC3)c(=O)c2)C1 (centres undefined) | i | 0.0% | -2.2% | 35.5µM* | u
COc1ccccc1-c1cccc(CN2CCCC(C(=O)NCc3cccnc3)C2)c1 (centres undefined) | x | x | i | 35.5µM* | u
O=C(c1ccc(-c2ccc(N3CCCCC3)nc2)cc1)N1CCCC1 | 28.2µM* | u | -1.2% | 39.8µM* | u
CN1CCN(C(=O)c2ccc(-c3ccc(N4CCCCC4)nc3)cc2)CC1 | 22.4µM* | -2.4% | -10.2% | u | u
CN(C)C(=O)NC1CCCN(c2ccc3nnc(-c4ccccc4)n3n2)C1 (centres undefined) | x | x | x | 44.7µM* | u
COc1cccc(Nc2ncc(-c3ccccc3OC)c3c2OCC3)c1 | i | -14.9%[70.6 µM] | -20.8%[88.5 µM] | u | u
C=CCN(C)C(=O)[C@@H](C)C1CC[C@@]2(C)Cc3sc(NC(=O)C4CC4)nc3[C@@H](C)[C@@H]2[C@H]1O (some centres undefined) | i | 3.9% | i | -6.3% | i
SMILES | Luciferase inh | NPR1 antag | GPT2 inh | 3T3 cytotox | HEK293 tox
CN(Cc1cn(-c2ccccc2)nn1)Cc1noc(C2CCC2)n1 | i | 6.0% | -6.7% | -19.5% | u
COc1ccc(-c2ccc3ncc(Nc4ccc5c(c4)OCCO5)n3n2)cc1OC | 20µM* | -16.6%[70.6 µM] | i | u | 44.7µM*
CC1=C[C@@H](CN2CCC[C@H]2CO)[C@H](C(C)C)C[C@H]1Cc1nnc(-c2ccc(N(C)C)cc2)o1 | i | 1.1% | 1.2% | 39.8µM* | 44.7µM*
COc1ccc(-c2nnc(C[C@@H]3C[C@@H](C(C)C)[C@H](CNC(=O)c4cnccn4)C=C3C)o2)cc1 | i | 1.8% | 1.4% | -6.3% | u
Cc1ccsc1C(=O)NCCc1noc(C2CC2)n1 | i | -16.0% | i | -5.4% | 14.4%
O=C(C1CCc2nnc(-c3ccc(Cl)nc3)n21)N1CCOCC1 (centres undefined) | x | x | i | -12.5% | i
COc1ccc(CN2Cc3[nH]cnc3C[C@H]2C(=O)N(C)Cc2ccccc2)c2ccccc12 | i | -26.1% | u | u | 39.8µM*
O=[S+]([O-])(c1cccs1)N1CCN(Cc2ccccc2-c2cccnc2)CC1 | x | x | -12.9% | u | u
COc1ccc(-c2cc(N3CCC(NC(=O)c4ccc(C)c(C)c4)C3)n[nH]2)cc1 (centres undefined) | i | 4.1% | u | u | 50.1µM*
COc1cc(Cl)c(C)cc1NC(=O)CN1C(=O)NC2(CCC(C)CC2)C1=O (centres undefined) | i | -12.8% | u | -36.0% | u
O=C(Nc1ccc2c(N3CCOCC3)ncnc2c1)c1ccco1 | i | 1.7% | i | -27.7% | u
O=C(OCc1ccccc1)N1CCOCC12CCN(Cc1ccccc1F)CC2 | i | -5.1%[70.6 µM] | -1.2%[88.5 µM] | u | u
CC(=O)N1Cc2ccccc2CC2(CCCN2CCc2ccccc2)C1 (centres undefined) | x | x | i | -16.6% | u
Cc1c[nH]c(CN2CCn3nc(C(O)Cc4ccccc4)cc3C2)c(C)c1=O (centres undefined) | i | 0.2% | i | -7.4% | 0.7%
COc1ccccc1-c1nc(C(=O)NCCc2ccc(Cl)cc2)n2ccncc12 | x | x | 4.5% | 28.2µM* | u
Cc1ccccc1NC(=O)Cc1c[nH]c2ncc(-c3cnn(C)c3)cc12 | i | -0.4%[70.6 µM] | -8.7%[88.5 µM] | 22.4µM* | u
O=C(NCc1ccc(C(F)(F)F)cc1)C1CCCN(Cc2cccc(-c3ccsc3)c2)C1 (centres undefined) | x | x | x | 35.5µM* | u
O=C(c1ccc(OC2CCN(Cc3c[nH]c4ccccc34)CC2)cc1)N1CCCCC1 | i | 6.7% | -3.9% | u | 22.4µM*
CCC[C@H]1CN(C(=O)c2nc(-c3ccccc3)[nH]c2C)C[C@@H]1N | i | -7.0% | 3.1% | 4.9% | -2.8%
